Several values for one entry are separate records, joined by “and”; a condition that tells them apart may be missing. Equal entries are not always repeated. Records with an inconclusive call do not appear. Activity calls are given as the source filed them. Unless noted, calls come from the whole dose curve; as a rule, active = well fitted curve in the direction sought with a large enough effect in the repeat runs; inconclusive = weak or mixed curves; inactive = no such curve, though single readings can be large; an effect the other way counts as inactive or inconclusive.

Assay [1] is described as follows: qHTS assay to identify small molecule agonists of the estrogen receptor alpha (ER-alpha) signaling pathway in the presence of an antagonist - cell viability counter screen (AID 1259386).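 Note: cells exposed to compounds for 22 h at 37 °C before the viability read; nearly all actives have a fitted effect of over 30% in size.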 Note: potency is the fitted concentration of half-maximal effect. The settings on record: VM7Luc4E2 viability, CellTiter-Fluor fluorescence, 22 h; series mostly up to 92.4 µM. An outline of the steps:
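Cells are starved of estrogens for 5 days in charcoal-stripped serum, seeded for 24hr and co-treated with ICI-182,780 (10.0nM final) and test compounds. After 22hr at 37C, viability is read as CellTiter-Fluor fluorescence.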

Assay [2] has as its target Progesterone receptor (Homo sapiens) (UniProt P06401). Description: qHTS assay to identify small molecule agonists of the progesterone receptor (PR) signaling pathway (AID 1346784; calls by dose curve; note: nearly all actives have a fitted effect of over 30% in size). The settings on record: PR-UAS-bla HEK293T, beta-lactamase FRET ratio, 16 h; series mostly up to 92.4 µM. An outline of the steps:
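Reporter assay, GripTite PR-UAS-bla HEK 293T cells: 16 hr exposure to DMSO-dissolved compounds at 37C, 5% CO2, in steroid-depleted (2% charcoal-stripped FBS) medium; beta-lactamase measured by FRET fluorescence.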
For orientation: qHTS replaces the single test concentration by a dilution series.

Assay [3] in a line: qHTS assay to identify small molecule agonists of the progesterone receptor (PR) signaling pathway - cell viability counter screen (AID 1346799; calls by dose curve; note: nearly all actives have a fitted effect of over 45% in size; note: potency is the fitted concentration of half-maximal effect). The settings on record: PR-UAS-bla HEK293T viability, CellTiter-Glo luminescence, 16 h; series mostly up to 92.4 µM. An outline of the steps:
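Multiplexed viability read: CellTiter-Glo luminescence, 30 min RT, following LiveBLAzer FRET measurement on PR-UAS-bla HEK293T cells exposed to compounds 16 hr.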

Assay [4] is described as follows: qHTS assay to identify small molecule antagonists of the TGF-beta/Smad signaling pathway - cell viability counter screen (AID 1346824). Note: nearly all actives have a fitted effect of over 50% in size. Note: potency is the fitted concentration of half-maximal effect. To be noted: SBE-bla HEK293T viability, CellTiter-Glo luminescence; series mostly up to 76.8 µM. The method, boiled down: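 Cytotoxicity counter-screen run in the same wells as the beta-lactamase Smad reporter read: CellTiter-Glo luminescence after 30 min at room temperature. HEK 293T SBE-bla cells had 5 hr compound exposure at 37 C with TGF-beta1 (0.25 ng/mL stock).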

Assay [5] is described as follows: qHTS assay to identify small molecule agonists of the TGF-beta/Smad signaling pathway - cell viability counter screen (AID 1346829). Note: nearly all actives have a fitted effect of over 45% in size. Note: potency is the fitted concentration of half-maximal effect. The settings on record: SBE-bla HEK293T viability, CellTiter-Glo luminescence, 5 h; series mostly up to 76.8 µM. The method, boiled down:
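Tox21 qHTS format: SBE-bla HEK 293T cells treated with DMSO-dissolved compounds for 5 hr; CellTiter-Glo luminescence after 30 min at room temperature.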

The nature of assay [6]: qHTS assay to identify small molecule agonists of the TGF-beta/Smad signaling pathway (AID 1346859; active = well fitted activation curve with a large enough effect in the signal ratio in the repeat runs, not every such curve was filed as active; the % refers to the signal ratio). The settings on record: SBE-bla HEK293T, TGF-beta/Smad beta-lactamase reporter, 5 h; series mostly up to 76.8 µM. An outline of the steps: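 Screening used HEK 293T SBE-bla cells at 4,000/well. Test agents: 5 hr, 37 C. Detection: FRET substrate, 2 hr RT, then excitation 405 nm with emissions at 460 and 530 nm.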

Assay [7] has as its target Thyrotropin-releasing hormone receptor (Homo sapiens) (UniProt P34981). Description: qHTS assay to identify small molecule antagonists of the thyrotropin-releasing hormone receptor (TRHR) signaling pathway (AID 1346877; active = well fitted inhibition curve with a large enough effect in the repeat runs, not every such curve was filed as active). To be noted: TRHR-HEK293, TRH-induced calcium fluorescence, antagonist mode; series mostly up to 51.3 µM. The method, boiled down: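 Cells (TRHR-HEK293) are plated and kept 18 h at 37 °C/5% CO2. A calcium-sensitive dye is added for 2 h, compound follows for 5 min at room temperature, and TRH is then given at 1 nM final.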

For assay [8] the target is unchanged. The assay is described as follows: qHTS assay to identify small molecule agonists of the thyrotropin-releasing hormone receptor (TRHR) signaling pathway (AID 1346891; calls by dose curve). To be noted: TRHR-HEK293 calcium fluorescence, agonist mode; series mostly up to 57.6 µM. The method, boiled down:
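Readout was intracellular calcium fluorescence in TRHR-Hek293 cells. Cells were incubated 18 h, dye-loaded 2 h at 37 °C, and treated with compound in agonist mode.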

Assay [9] deals with Progesterone receptor (Homo sapiens) (UniProt P06401). The assay is described as follows: qHTS assay to identify small molecule antagonists of the progesterone receptor (PR) signaling pathway (AID 1346795; active = well fitted inhibition curve with a large enough effect in the signal ratio in the repeat runs, not every such curve was filed as active; the % refers to the signal ratio; note: potency is the fitted concentration of half-maximal effect). To be noted: PR-UAS-bla HEK293T, beta-lactamase FRET ratio, 16 h; series mostly up to 92.4 µM. The method, boiled down: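 Stimulus R5020 at 1 nM final; cells HEK293T PR-UAS-bla; medium with 2% charcoal-stripped FBS; compound exposure 16 hr at 37C, 5% CO2; detection by FRET beta-lactamase substrate, 2 hr, room temperature.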

The nature of assay [10]: qHTS assay to identify small molecule antagonists of the progesterone receptor (PR) signaling pathway - cell viability counter screen (AID 1346798). Note: nearly all actives have a fitted effect of over 50% in size. Note: potency is the fitted concentration of half-maximal effect. The settings on record: PR-UAS-bla HEK293T viability, CellTiter-Glo luminescence, 16 h; series mostly up to 92.4 µM. An outline of the steps:
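In the same plates used for the beta-lactamase readout, cell viability of compound- and R5020-treated PR-UAS-bla HEK293T cells (16 hr, 37C) was assessed by CellTiter-Glo luminescence.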

Chain of Progesterone receptor (Homo sapiens) (P06401 whole entry, looked up): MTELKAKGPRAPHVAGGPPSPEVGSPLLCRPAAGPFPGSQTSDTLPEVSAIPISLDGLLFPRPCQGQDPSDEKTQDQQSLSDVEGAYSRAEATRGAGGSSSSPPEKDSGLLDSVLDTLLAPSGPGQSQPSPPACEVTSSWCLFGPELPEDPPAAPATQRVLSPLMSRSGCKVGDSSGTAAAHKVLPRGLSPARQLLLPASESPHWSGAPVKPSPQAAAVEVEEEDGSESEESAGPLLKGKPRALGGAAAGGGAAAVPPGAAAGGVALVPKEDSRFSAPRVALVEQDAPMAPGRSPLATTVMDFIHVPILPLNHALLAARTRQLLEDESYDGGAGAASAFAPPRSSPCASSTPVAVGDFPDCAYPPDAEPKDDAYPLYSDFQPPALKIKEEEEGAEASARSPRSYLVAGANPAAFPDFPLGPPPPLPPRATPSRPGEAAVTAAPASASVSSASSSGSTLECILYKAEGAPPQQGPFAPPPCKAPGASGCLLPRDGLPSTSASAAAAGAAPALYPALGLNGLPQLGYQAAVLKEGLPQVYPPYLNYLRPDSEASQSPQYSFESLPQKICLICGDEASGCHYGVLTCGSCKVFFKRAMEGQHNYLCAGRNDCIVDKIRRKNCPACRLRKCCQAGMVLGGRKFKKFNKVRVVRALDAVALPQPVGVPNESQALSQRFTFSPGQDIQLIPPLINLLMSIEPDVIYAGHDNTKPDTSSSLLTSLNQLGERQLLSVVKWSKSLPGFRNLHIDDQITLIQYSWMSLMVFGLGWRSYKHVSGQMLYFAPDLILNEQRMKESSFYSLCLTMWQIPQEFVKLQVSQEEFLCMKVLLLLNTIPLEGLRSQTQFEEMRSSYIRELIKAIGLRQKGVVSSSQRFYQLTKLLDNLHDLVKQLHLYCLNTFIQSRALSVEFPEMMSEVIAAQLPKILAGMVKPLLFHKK
Chain of Thyrotropin-releasing hormone receptor (Homo sapiens) (P34981 whole entry, looked up): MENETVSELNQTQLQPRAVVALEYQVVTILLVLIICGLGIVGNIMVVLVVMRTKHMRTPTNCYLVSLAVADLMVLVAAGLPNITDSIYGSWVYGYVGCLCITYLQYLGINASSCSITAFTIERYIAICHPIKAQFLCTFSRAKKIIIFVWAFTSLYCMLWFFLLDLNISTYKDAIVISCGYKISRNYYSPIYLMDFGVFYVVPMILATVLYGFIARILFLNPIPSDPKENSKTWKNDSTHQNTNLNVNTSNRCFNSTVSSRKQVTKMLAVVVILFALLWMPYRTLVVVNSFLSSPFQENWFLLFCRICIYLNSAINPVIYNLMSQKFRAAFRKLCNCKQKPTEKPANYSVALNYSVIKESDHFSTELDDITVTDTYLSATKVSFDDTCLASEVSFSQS

`Nc1ccc([N+](=O)[O-])cc1N`: the Potency in assay [1] is 48.5 µM (active) and 38.6 µM (active). The Potency entry in [2], in [3], in assay [4], in assay [5], in [6] and in assay [7] was “inactive” in each case. In [8], the outcome was inactive.

Consider `N#Cc1c(Cl)c(Cl)c(Cl)c(C#N)c1Cl`, for which the Potency is 23.9 µM (active) and 54.5 µM (active) in [1]; 3.37 µM (active) and 3.86 µM (active) in assay [9]; 19 µM (active) and 13.7 µM (active) in assay [10]; 21.3 µM (active) and 19.3 µM (active) in assay [3]; 48 µM (active) and 49 µM (active) in assay [4]; 48 µM (active) and 54.9 µM (active) in assay [5]. For the same molecule, the Potency entry in [6] is “inactive”.

In the case of `Nc1ccc2ccccc2c1`, the Potency result in [1], in assay [2], in assay [9], in assay [3], in assay [4] and in assay [5] was “inactive” each time. For the same molecule, the Potency entry in assay [6] and in assay [7] was “inactive” throughout. In [8], the result was inactive.

`Cn1c(-c2ccccc2)cc(-c2ccccc2)[n+]1C`: the Potency entry in assay [2], in [9], in assay [3], in [4], in [5] and in [6] was “inactive” in each case. The Potency result in [7] was “inactive”. For the same molecule, the outcome in assay [8] was inactive.

Regarding `O=[N+]([O-])c1ccc(Nc2ccccc2)cc1`, the Potency in [1] is 27.5 µM (active) and 27.3 µM (active). The Potency result in [2], in assay [10], in [4], in assay [5], in assay [6] and in [7] was “inactive” each time. Moreover, in assay [8], the result was inactive.

Take `CC1(C)C(C(=O)OC(C#N)c2cccc(Oc3ccccc3)c2)C1(C)C` (configuration not stated): the Potency entry in assay [1], in assay [2], in assay [4], in assay [5], in assay [6] and in assay [7] was “inactive” in each case. For the same molecule, the Potency in assay [9] was 24.5 µM (active). Besides, the outcome in [8] was inactive.

With `C[C@]12CCC(=O)C=C1CC[C@@H]1[C@@H]2CC[C@@]2(C)[C@H]1CC[C@]2(C)O`, the Potency entry in assay [1], in assay [9], in [10], in assay [4], in assay [5] and in assay [6] was “inactive” throughout. The Potency result in assay [7] was “inactive”. For the same molecule, in assay [8], the result was inactive.

Turning to `CC(C)Nc1ccc(Nc2ccccc2)cc1`, the Potency in assay [1] was 60.9 µM (active); in assay [9], 30.5 µM (active) and 27.3 µM (active). The Potency result in [4], in [5], in [6] and in [7] was “inactive” each time. The result in assay [8] was inactive.

On to `CC1=C(C(=O)Nc2ccccc2)SCCO1`, for which the Potency result in [1], in assay [2], in assay [3], in assay [4], in assay [5] and in assay [6] was “inactive” throughout. Further, in assay [7], the Potency result was “inactive”. Further, the outcome in assay [8] was inactive.

Turning to `COc1ccc(O)c(C(C)(C)C)c1`, the Potency entry in [1], in [9], in assay [3], in assay [4], in assay [5] and in assay [6] was “inactive” throughout.

Values taken from PubChem BioAssay (Tox21).
